Screens: PubChem BioAssay, National Center for Advancing Translational Sciences (NCATS)
Only some compounds are listed: those with a hit (about 12% of all), similar ones and a draw of the others.
PLK1 PBD inh = inhibitors of human PLK1 polo-box domain binding | Plk1 PBD binding of FITC phosphopeptide, fluorescence polarization | AID 720504 | Potency, µM, without a hit: max response, negative = inhibition, hits mostly inhibitors | actives 2.8% (n = 360,000) | P53350; further: potency means the concentration at half of the fitted maximal effect; series mostly up to about 57 µM; on the % scale 0 is the no-effect control and ±100 the full control effect; nearly all actives have a fitted effect of over 65% in size
G9a inh = blocks human histone lysine methyltransferase G9a; Potency, µM (doses to about 102 µM), without a hit: at the highest dose activity, negative = inhibition, most hits filed as inhibitors; AID 504332; G9a H3K9 monomethylation, AlphaScreen, 2 h; actives 8.8% (n = 350,000); Q96KQ7; further: potency means the concentration at half of the fitted maximal effect; on the % scale 0 is the no-effect control and ±100 the full control effect; nearly all actives have a fitted effect of over 75% in size
Target sequence (Q96KQ7 913-1193 limits assumed): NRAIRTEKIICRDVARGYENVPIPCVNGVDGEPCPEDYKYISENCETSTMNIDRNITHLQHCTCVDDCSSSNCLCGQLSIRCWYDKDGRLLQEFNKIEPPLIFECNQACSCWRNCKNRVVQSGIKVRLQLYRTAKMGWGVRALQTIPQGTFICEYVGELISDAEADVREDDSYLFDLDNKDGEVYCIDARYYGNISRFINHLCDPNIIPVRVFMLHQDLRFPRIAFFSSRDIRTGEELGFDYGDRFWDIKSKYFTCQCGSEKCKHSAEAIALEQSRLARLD
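Using a bead-based AlphaScreen, monomethylated H3K9 product from 2 h room-temperature reactions (G9a 20 nM, peptide 500 nM, SAM 20 uM) was detected with 0.5 ug/mL rabbit anti-H3K9me1 antibody.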
PI5P4K alpha inh = blocks human PI5P4K alpha kinase activity | P48426 | PI5P4Kalpha enzyme, ADP-Glo luminescence, 60 min; hits give low values | max response, % | actives 1.2% (n = 330,000) | AID 652105; active means max response of -50% or lower; inconclusive means between -30% and -50%; inactive means -30% or higher; further: value at the top dose of about 77 µM; on the % scale 0 is the no-effect control and ±100 the full control effect
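Enzyme plus substrate dispensed, test compounds pinned in, then ATP (5 microM final) added. After 60 min at RT, ADP-Glo reagent 1 for 45 min and reagent 2 for 30 min preceded luminescence imaging.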
BAZ2B block = inhibitors of human BAZ2B bromodomain | actives 4.4% (n = 360,000) | Potency, µM (titrated, usually from 114 µM), for the others: at the top dose activity change, negative = inhibition, hits mostly inhibitors | AlphaScreen BAZ2B-H3K14Ac peptide displacement | AID 504333 | Q9UIF8; further: potency means the concentration at half of the fitted maximal effect; on the % scale 0 is the no-effect control and ±100 the full control effect; nearly all actives have a fitted effect of over 60% in size
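AlphaScreen displacement of biotin-H3(5-23)K14Ac peptide (50 nM final) from BAZ2B (50 nM final) in PBS pH 7.4, 0.01% Tween-20; complex preformed 30 min RT, then compounds (top 110 uM) 30 min RT, beads 20 min dark.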
HP1b chromo inh = HP1-beta chromodomain-methylated histone interaction inhibition; Potency, µM (titrated, usually from 114 µM), inactives show top-dose activity change, negative = inhibition, hits mostly inhibitors; AID 540317; actives 0.56% (n = 390,000); AlphaScreen HP1-beta / biotin-H3K9me3 peptide binding; further: potency means the concentration at half of the fitted maximal effect; nearly all actives have a fitted effect of over 70% in size
Target sequence (P83916 whole entry, looked up): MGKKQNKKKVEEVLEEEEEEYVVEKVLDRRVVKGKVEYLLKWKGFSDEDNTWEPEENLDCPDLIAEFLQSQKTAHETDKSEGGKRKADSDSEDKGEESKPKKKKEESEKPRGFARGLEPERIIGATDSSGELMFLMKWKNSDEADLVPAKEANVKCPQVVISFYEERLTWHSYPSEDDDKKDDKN
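AlphaScreen: HP1-beta (50 nM) preformed 30 min with biotin-H3(1-18)K9me3 peptide (50 nM) in PBS pH 7.4, 0.01% Tween-20. Compound added for 30 min at RT, then streptavidin donor/nickel chelate acceptor beads (10 ug/mL) for 30 min.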
JMJD2A Tudor inh = inhibitors of human JMJD2A Tudor domain; Potency, µM (series often up to 114 µM), for inactives: at the top dose activity change, negative = inhibition, actives largely listed as inhibitors; AlphaScreen JMJD2A-Tudor / H3K4me3 peptide binding; actives 4.4% (n = 390,000); further: potency means the concentration at half of the fitted maximal effect; on the % scale 0 is the no-effect control and ±100 the full control effect; nearly all actives have a fitted effect of over 50% in size
The depositor's hits bear a star; u = inconclusive; x = not tested or not shown; ! = not confirmed by another sample; [ ] = remark or other dose. Unless noted, the call rests on the fitted dose curve; in most records, active means well fitted curve in the direction sought with a large enough effect; inconclusive means small, poorly fitted or top-dose-only effect, or another doubt; inactive means no such curve, though single readings can be large; an effect the other way counts as inactive or inconclusive.

SMILES	PLK1 PBD inh	G9a inh	PI5P4K alpha inh	BAZ2B block	HP1b chromo inh	JMJD2A Tudor inh
O=C(CBr)Nc1c2c(nn1-c1ccccc1)CSC2	u	22.4µM*	-15.9	-15.0%[57.1 µM]	33.6%[57 µM]	-27.3%
CCCCN1C(=O)c2[nH]nc(-c3ccccc3O)c2C1c1ccc(OCc2ccccc2)cc1 (centres undefined)	x	-32.6%[59 µM]	x	u	16.8%	u
CCn1cc(CNC(=O)CC2C(=O)NCCN2CC(c2ccccc2)c2ccccc2)cn1 (centres undefined)	-15.6%	x	-4.7	-5.1%	47.5%	-22.9%
CC(C)c1ccc(S(=O)(=O)c2cnc(SCC(=O)Nc3cccc(C(F)(F)F)c3)nc2N)cc1	x	-4.4%[59 µM]	x	-1.2%	21.9%	-10.2%
COc1cc(C(=O)CC2(O)C(=O)N(Cc3ccccc3Cl)c3ccccc32)cc(OC)c1OC (centres undefined)	x	-13.4%[59 µM]	x	u	19.7%	-34.3%
O=C(Nc1ccccc1)c1cc2ccccc2o1	1.2%	3.1%[59 µM]	1.2	4.7%	49.4%	10.4%
CCOC(=O)C1=C(C)N(c2ccc(C)cc2)C(=O)/C1=C\c1ccc(O)c(OC)c1	-10.8%	x	-6.1	44.7µM*	u	8.91µM*
O=C(O)c1ccc(COc2ccccc2/C=C2\NC(=O)N(Cc3ccccc3F)C2=O)cc1	26.7µM*	u	-25.1	-22.6%	u	39.8µM*
CCn1c(C)nc2cc(C(=O)N/N=C/c3ccc(O)c(O)c3O)ccc21	8.44µM*	2µM*	-73.8*	11.2µM*	8.91µM*	6.31µM*
COc1cccc(CN2CCNC(=O)C2CC(=O)NC2CCCCC2)c1OC (centres undefined)	-7.7%	35.5µM*	-2.1	-13.7%	43.9%	-5.8%
Cc1ccc(-n2c(C)cc(C(=O)NS(=O)(=O)c3ccc(C)cc3)c2C)cc1	-7.3%	50.1µM*	-1.4	u	2.2%	-29.4%
CCN(C(=O)CSc1nc2ccccc2o1)c1c(N)n(Cc2ccccc2)c(=O)[nH]c1=O	-22.9%	7.08µM*	-10.2	9.5%	10.6%	-11.0%
O=C(NC(NNc1ccc([N+](=O)[O-])cc1)(C(F)(F)F)C(F)(F)F)c1ccc(Cl)cc1	-26.4%	39.8µM*	-67.0*	-38.9%	-31.7%	u
Cc1ccc(C)c(OCCC(=O)Nc2ccc(S(=O)(=O)N3CCCC3)cc2)c1	-17.7%	13.8%[2.33 µM]	-1.3	-18.3%	25.2%	-20.3%
CCCCc1ccc(NC(=O)CN2C(=O)C3CCCCC3C2=O)cc1 (centres undefined)	0.5%	6.6%[0.501 µM]	-1.5	-1.1%	25.8%	-7.6%
CC(C)c1ccc(-c2noc(SCC(=O)N3CCCCC3C)n2)cc1 (centres undefined)	x	30.2%[59 µM]	x	0.8%	110.7%	39.9%
CC(=O)Nc1cc(-c2ccccc2)ccc1O	-0.9%	28.2µM*	x	22.7%	26.4%	-5.3%
CCN1CCN(c2cc(C)c3cc(NC(=S)N4CCCCC4)ccc3n2)CC1	-6.3%	44.7µM*	4.2	-32.2%	-13.2%	-34.5%
O=C1ON=C(c2ccccc2)/C1=C/c1ccc(O)c(O)c1	u	25.1µM*	-58.9*	28.2µM*	8.91µM*	14.1µM*
CCC1=NN(C(=O)c2ccc(Cl)cc2)C(O)(c2ccccc2)C1 (centres undefined)	-13.8%	x	1.2	50.1µM*	16.1%	-31.6%
Cc1ccc(C(=O)Nc2nnc(SCc3cc(=O)n4ccc(C)cc4n3)s2)cc1	x	15.0%[59 µM]	x	5.6%	12.7%[57 µM]	-6.5%
CC(=O)c1cccc(NC(=O)c2ccc3c(c2)OCO3)c1	23.8µM*	x	-15.4	-0.5%	2.1%	u
COc1ccc(/C=C2\C(=O)ON=C2c2ccccc2)cc1	1.5µM*	39.8µM*	-52.8*	u	-7.4%	35.5µM*
CN1CCN(c2ccc(S(=O)(=O)N3CCCCC3)cc2NC(=O)c2ccc(C#N)cc2)CC1	-5.0%	9.7%[59 µM]	2.2	1.5%	32.2%	-14.5%
CCOc1ccc(/C=N/n2c(C3CCCCC3)n[nH]c2=S)cc1	u	28.2µM*	-6.9	-0.5%	8.6%	u
C#CCN1C(C)=C(C(=O)OC)C(c2cccc([N+](=O)[O-])c2)C(C(=O)OCC)=C1C (centres undefined)	-1.9%	11.2µM*!	5.1	-28.7%	6.7%	-32.4%
COc1ccc(NC(=O)Cn2ccn(-c3ccccc3)c(=O)c2=O)cc1	x	u	x	-23.8%	22.8%	-14.8%
Cc1cc(C)n(CCNc2nc3nonc3nc2N2CCCCC2)n1	-10.6%	u	-1.1	0.8%	21.9%[57 µM]	-17.7%
